TDP1 cell noCPT: qHTS for Inhibitors of human tyrosyl-DNA phosphodiesterase 1 (TDP1): qHTS in cells in absence of CPT; DT40 Tdp1-/- hTDP1 cells, no CPT, ATP luminescence, 48 h; Potency, µM (titrated, usually from 46.2 µM), for the others: at the highest dose activity change, negative = growth inhibition, usual class: inhibitors; actives 15% (n = 420,000); further: potency means the concentration at half of the fitted maximal effect; nearly all actives have a fitted effect of over 55% in size
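Readout: luminescence from CellTiter-Glo after 30 min in the dark at RT. Cells: DT40 Tdp1-/- with stable hTDP1, 400/well. Exposure: compounds alone, ≥48 hr, 37 °C.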
HT1080NT lethal: kills 2HG-producing HT-1080-NT fibrosarcoma cells; Potency, µM (series often up to 46.1 µM), inactives show at the highest dose activity, negative = less viability, usual class: cytotoxic; HT-1080-NT fibrosarcoma viability, CellTiter-Glo ATP luminescence, 48 h; actives 1.6% (n = 360,000); AID 686970;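 further: NT is the 2HG producing partner of a matched IDH1 knockdown line; potency means the concentration at half of the fitted maximal effect; 0% = DMSO-treated cells and -100% = media-only wells without cells; nearly all actives have a fitted effect of over 55% in size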
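Compounds were tested in concentration-response format on HT-1080-NT cells for 48 hours at 37 degrees C. Cell viability came from CellTiter-Glo luminescence; curves were classified by r2, response magnitude and activity.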
TDP1 cell CPT: growth inhibition of DT40 Tdp1-/-;hTDP1 cells with camptothecin (screen for TDP1 inhibitors); chicken DT40 Tdp1-/-;hTDP1 cells + 20 nM CPT, ATP luminescence, 48 h; Potency, µM (highest dose often 46.2 µM), without a hit: at the top dose activity change, negative = growth inhibition, usual class: inhibitors; actives 12% (n = 420,000); AID 686979; further: potency means the concentration at half of the fitted maximal effect; nearly all actives have a fitted effect of over 55% in size
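Cell growth measured by CellTiter-Glo luminescence after a minimum 48 h, 37 C compound exposure with 20 nM CPT in Tdp1-knockout DT40 cells stably expressing hTDP1, seeded 400/well; qHTS titration format.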
ALOX12 inh: inhibitors of human 12S-lipoxygenase ALOX12 | purified 12hLO, xylenol orange hydroperoxide absorbance | Potency, µM (top dose mostly 108 µM), for inactives: top-dose activity change, negative = inhibition, hits mostly inhibitors | actives 1.1% (n = 580,000); further: potency means the concentration at half of the fitted maximal effect
Target sequence (P18054 whole entry, looked up): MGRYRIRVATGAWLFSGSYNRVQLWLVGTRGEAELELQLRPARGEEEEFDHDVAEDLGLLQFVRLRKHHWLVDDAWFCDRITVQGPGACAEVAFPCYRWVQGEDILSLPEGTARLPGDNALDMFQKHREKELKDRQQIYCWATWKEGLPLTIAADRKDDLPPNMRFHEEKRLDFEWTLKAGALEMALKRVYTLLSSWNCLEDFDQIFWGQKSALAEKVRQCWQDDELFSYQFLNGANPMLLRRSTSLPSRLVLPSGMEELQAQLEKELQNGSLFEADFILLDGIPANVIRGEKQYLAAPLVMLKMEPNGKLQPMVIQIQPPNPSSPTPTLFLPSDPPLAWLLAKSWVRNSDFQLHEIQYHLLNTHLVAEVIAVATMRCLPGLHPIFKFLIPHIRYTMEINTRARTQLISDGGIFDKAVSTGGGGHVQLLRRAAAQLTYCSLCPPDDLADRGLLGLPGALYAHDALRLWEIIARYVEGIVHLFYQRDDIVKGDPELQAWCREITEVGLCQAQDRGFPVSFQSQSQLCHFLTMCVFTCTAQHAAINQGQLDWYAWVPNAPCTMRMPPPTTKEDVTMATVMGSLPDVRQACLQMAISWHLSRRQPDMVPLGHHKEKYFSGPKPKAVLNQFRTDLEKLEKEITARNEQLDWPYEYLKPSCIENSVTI
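Purified human 12hLO at 150 nM in 25 mM Hepes, 0.01% Triton X-100, pH 7.0, preincubated 15 min at room temperature with compound. Reaction started with 40 uM arachidonic acid, 30 min at room temperature. Hydroperoxide measured by Fe-xylenol orange, 573/405 nm absorbance ratio.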
HT1080 IDH1KD tx: HT-1080 IDH1 knockdown cell toxicity (counter line); AID 686971; Potency, µM (doses to about 46.1 µM), for the others: at the highest dose activity, negative = toxicity, most hits filed as cytotoxic; actives 2% (n = 360,000); HT-1080 IDH1 knockdown viability, ATP luminescence, 48 h;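 further: potency means the concentration at half of the fitted maximal effect; 0% = DMSO wells and -100% = cell-free medium wells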
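Cytotoxicity counter-line: IDH1KD HT-1080, 48 h, CellTiter-Glo. Curves classed by r2, magnitude and activity.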
IL-1B inflam inh: blocks inflammasome-driven IL-1 beta release; THP-1 LPS/ATP IL-1B secretion, AlphaLISA, 16 h; active compounds read low; activity change, % at 57.5 µM; actives 4.7% (n = 360,000); AID 743279; in the data active means activity change below about -50%; inconclusive means mostly about -30% to -49%
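THP-1 cells pretreated 1 hr with compounds (up to 57.5 uM final), then stimulated with LPS (250 ng/mL final) plus ATP (1.25 mM final); secreted IL-1B measured by AlphaLISA after 16 hr, decreased signal indicating inhibition.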
* marks the source's active call; other numbers are inactive results; i = inactive; ? = inconclusive; · = no result shown; [ ] = another dose, or the depositor's remark. The entries come from a sample that favours hits as a whole. Unless noted, the call rests on the fitted dose curve; in most records, active means well fitted curve in the direction sought with a large enough effect; inconclusive means small, poorly fitted or top-dose-only effect, or another doubt; inactive means no such curve, though single readings can be large; an effect the other way counts as inactive or inconclusive. Unless noted, on the % scale 0 is the no-effect control and ±100 the full control effect.

SMILES	TDP1 cell noCPT	HT1080NT lethal	TDP1 cell CPT	ALOX12 inh	HT1080 IDH1KD tx	IL-1B inflam inh
COc1ccc(O)c(C(=O)OCc2nc(N)c3ccccc3n2)c1	·	·	·	32.5%	·	·
O=[N+]([O-])c1ccc(Nc2c3ccccc3nc3ccccc23)cc1	?	?	?	?	?	-2.6
Clc1ccc(C(c2nnnn2CCc2ccccc2)N2CCSCC2)cc1 (configuration not stated)	?	-1.1%	?	-5.9%	-11.0%	?
CCCCC(=O)NC(c1ccc(C(C)C)cc1)c1ccc2cccnc2c1O (configuration not stated)	3.26µM*	?	5.8µM*	-10.4%	?	120.0
CSc1nccc(-c2cc(NCc3cccnc3)nc3[nH]ccc23)n1	·	·	·	76.1%	·	·
COc1ccc(C(C[N+](=O)[O-])c2c(C)[nH]c3ccccc23)cc1OC (configuration not stated)	?	-17.6%	?	-13.3%	-29.5%	?
Cc1cc(Br)ccc1N=C1C(=O)Nc2ccccc21	-5.9%	-2.1%	7.1%	-10.6%	7.6%	28.7
Cc1nc(C2CC(O)C2)cc(N2CCC(c3nc(C(C)C)no3)CC2)n1 (configuration not stated)	·	·	·	4.3%	·	·
CCOC(=O)c1cccc(NC(=O)CCc2c(C)nn(-c3ccc(N4CCCCC4)nn3)c2C)c1	23.1µM*	·	?	-7.2%	·	·
Cc1cccnc1NC(=O)c1ccc2c(c1)OCCO2	-8.9%	10.6%	0.8%	8.4%	13.9%	-5.0
Cc1ccc(C(=O)COC(=O)c2ccccc2-c2ccccc2)cc1C	·	·	·	20.6%	·	·
COC(=O)c1ccc(NC(=O)c2ccccc2OCC(=O)Nc2ccc(Br)cc2)cc1	10µM*	?	?	·	?	·
Cc1ccc(Cl)cc1N1CCN(C(=O)c2noc3c2CCCC3)CC1	?	·	11.6µM*	-3.4%	·	·
CCN(CC)CCCNC(=O)c1oc2c(c1C)-c1nn(Cc3ccc(Cl)cc3)cc1CC2	18.4µM*	·	?	?	·	·
Cn1c2ccccc2c(=O)c2c(=O)n(C3CCCCC3)c(-c3ccco3)nc21	?	-0.9%	23.1µM*	?	-0.9%	4.8
Cc1c(Cl)cccc1NS(=O)(=O)c1ccccc1	-5.0%	-5.9%	-27.6%	-2.1%	?	-10.3
CC(C)(C)c1cc(/C=C(\C#N)C(N)=S)cc(C(C)(C)C)c1O	0.708µM*	·	0.562µM*	?	·	·
CCCNC(=O)c1cc(C)nc2ccc(C)cc12	·	·	·	27.2%	·	·
CCN(CC)C(=O)C1=C(C)N(CCC2=CCCCC2)C(=O)C(CC(=O)NCc2cccc3ccccc23)C1 (configuration not stated)	?	?	16.4µM*	?	?	-57.3*
CCC(CO)Oc1cc(NCc2ccccc2OC)c2ncn(C(C)C)c2c1 (configuration not stated)	?	-7.8%	?	-16.0%	-0.9%	28.3
CC(C)[C@H](NC(=O)Cc1cccc2ccccc12)C(=O)O	·	·	·	-26.7%	·	·
COc1ccc(-n2cc(-c3ccccc3)c3c(N4CC(C)OC(C)C4)ncnc32)cc1 (configuration not stated)	11.6µM*	?	?	0.8%	23.1µM*	-10.3
CC(C)N(C(=O)[C@H]1C[C@H](CC(=O)NCc2cccc(C(F)(F)F)c2)C(=O)N2CCc3c([nH]c4cc(CCC(=O)N(C)C)ccc34)[C@]12C)C(C)C	?	-3.5%	?	-12.1%	2.6%	-66.9*
Fc1ccc(CNCc2cccc(OCc3ccccc3)c2)cc1	·	·	·	-3.7%	·	·
O=C(CCS(=O)(=O)c1ccccc1)N(CCCN1CCOCC1)c1nc2ccccc2s1	3.66µM*	0.7%	5.17µM*	-29.5%	?	-107.4*
SMILES	TDP1 cell noCPT	HT1080NT lethal	TDP1 cell CPT	ALOX12 inh	HT1080 IDH1KD tx	IL-1B inflam inh
CC1(c2ccc(F)cc2)OC(=O)c2c1ccc1ccccc21 (configuration not stated)	18.4µM*	2.6%	?	-13.2%	-0.2%	17.8
O=C1NC2(CCN(Cc3ccsc3)C2)COc2ccccc21 (configuration not stated)	·	·	·	-4.6%[176 µM]	·	·
Cc1n[nH]c(C)c1S(=O)(=O)N(CC(=O)Nc1ccc(C(F)(F)F)cc1)c1ccc(C(C)C)cc1	?	·	14.6µM*	?	·	·
COC(=O)Cc1ccc(NC(=S)NCc2ccccc2OC)cc1	?	14.9%	?	?	16.1%	9.8
O=S(=O)(c1cc(F)ccc1F)N1CCN(Cc2ncc(-c3ccc(F)cc3)o2)CC1	·	·	·	12.4%	·	·
CCOc1ccc(NC(=O)Cn2c(Nc3cc(C)cc(C)c3)nc(C)cc2=O)cc1	·	·	·	35.5µM*	·	·
C=CC[C@@H](Cc1ccc(F)cc1)C(=O)OC[C@@H]1CCCN1C(=O)[C@H](CC=C)CC(=O)N(CCO)Cc1ccccc1	18.4µM*	-19.9%	?	69.1%	-6.6%	-60.7*
COc1ccc(Br)cc1/C=c1\sc2nc(-c3ccco3)nn2c1=O	?	4.0%	?	22.4µM*	7.7%	-6.0
COCCNc1nnc(SCC(=O)NNC(=O)c2ccccc2)s1	?	2.4%	?	5.1%	4.2%	-3.6
COc1ccc(NC(=O)Nc2ccccc2C(N)=O)cc1OC	-4.6%	4.0%	-0.5%	6.9%	-14.5%	0.0
CCCOc1ccccc1OCC(=O)Nc1ccc(S(=O)(=O)N2CCCC2)cc1	16.4µM*	-8.7%	?	4.1%	1.1%	1.0
Cn1c(=O)oc2cc(S(=O)(=O)CCC(=O)N3CCN(c4cccc(Cl)c4)CC3)ccc21	11.6µM*	·	18.4µM*	-11.5%	·	·

High-throughput results as filed in PubChem BioAssay.
